Inconclusive results are not listed. Active and inactive are the calls of the source. How the source made its calls: active means hit-call score of the fitted dose curve at least 0.9, where 1 is the maximum; inconclusive means response in the unintended direction; inactive means score below 0.9.
These compounds were tested against rat Glutamate, AMPA Site (AMPA), Gria1 (gene 50592) (UniProt P19490) (assay: NVS_LGIC_rAMPA: NovaScreen (NVS) Ligand-Gated Ion Channel Assay for rat Glutamate, AMPA Site (AMPA) (AID 2283324)).
Sequence of rat Glutamate, AMPA Site (AMPA), Gria1 (gene 50592) (P19490 whole entry, looked up): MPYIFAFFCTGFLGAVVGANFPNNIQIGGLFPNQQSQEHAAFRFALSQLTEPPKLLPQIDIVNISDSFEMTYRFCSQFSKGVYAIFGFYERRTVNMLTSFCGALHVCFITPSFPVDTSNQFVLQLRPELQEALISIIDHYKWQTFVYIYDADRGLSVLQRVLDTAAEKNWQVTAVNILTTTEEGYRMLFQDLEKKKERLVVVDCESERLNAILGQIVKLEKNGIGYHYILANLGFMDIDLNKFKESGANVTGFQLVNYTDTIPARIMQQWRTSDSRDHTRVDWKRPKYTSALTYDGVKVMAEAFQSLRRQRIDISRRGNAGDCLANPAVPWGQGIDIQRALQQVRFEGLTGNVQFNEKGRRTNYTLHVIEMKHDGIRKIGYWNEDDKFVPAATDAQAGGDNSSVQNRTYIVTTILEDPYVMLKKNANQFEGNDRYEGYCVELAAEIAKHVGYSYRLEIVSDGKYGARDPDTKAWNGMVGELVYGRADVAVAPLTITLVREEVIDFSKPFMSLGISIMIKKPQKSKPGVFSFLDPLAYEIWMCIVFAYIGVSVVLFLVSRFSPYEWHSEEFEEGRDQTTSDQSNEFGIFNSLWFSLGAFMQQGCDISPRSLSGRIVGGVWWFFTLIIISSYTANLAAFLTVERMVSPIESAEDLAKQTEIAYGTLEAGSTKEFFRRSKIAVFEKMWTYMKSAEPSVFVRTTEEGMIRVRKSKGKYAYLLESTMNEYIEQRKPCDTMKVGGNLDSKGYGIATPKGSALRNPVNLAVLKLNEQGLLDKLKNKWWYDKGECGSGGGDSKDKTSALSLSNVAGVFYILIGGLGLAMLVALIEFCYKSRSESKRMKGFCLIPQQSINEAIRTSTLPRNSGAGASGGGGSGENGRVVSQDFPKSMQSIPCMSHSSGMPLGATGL
Summary of the method: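 Rat forebrain membranes; radioligand binding read 1 h after dosing by filtration and scintillation counting. Duplicate single-point screen at 25 uM, then concentration-response to 50 uM for threshold hits (e.g. 30% inhibition); loss of signal vs DMSO.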
With `Cn1c(=O)cc(Oc2ccc(F)cc2F)c2cnc(NCC(C)(C)O)nc21` the outcome was “inactive”. `O=C(OC[C@H]1O[C@@H](OC(=O)c2cc(O)c(O)c(OC(=O)c3cc(O)c(O)c(O)c3)c2)[C@H](OC(=O)c2cc(O)c(O)c(OC(=O)c3cc(O)c(O)c(O)c3)c2)[C@@H](OC(=O)c2cc(O)c(O)c(OC(=O)c3cc(O)c(O)c(O)c3)c2)[C@@H]1OC(=O)c1cc(O)c(O)c(OC(=O)c2cc(O)c(O)c(O)c2)c1)c1cc(O)c(O)c(OC(=O)c2cc(O)c(O)c(O)c2)c1` was tested, and the AC50 was 9.44 µM (active). In the case of `CC(C)=CCCC(C)=CC=O`, the outcome was “inactive”. With `O=C(O)CC(O)C(=O)O` (stereo not given) the outcome was “inactive”. For `CC(=O)OCCC(C)C`, the outcome was “inactive”. For `CC1=CC(=O)CC(C)(C)C1`, the outcome was “inactive”. `CNCc1ccc(NC(=O)c2c[nH]c3c2C(=O)CCC3)cc1` was tested, and the outcome was “inactive”.

What follows are compounds tested against human Serotonin, 5-Hydroxytryptamine Receptor 3 (5HT3), HTR3A (gene 3359) (UniProt P46098) (assay: NVS_LGIC_h5HT3: NovaScreen (NVS) Ligand-Gated Ion Channel Assay for human Serotonin, 5-Hydroxytryptamine Receptor 3 (5HT3) (AID 2283325)).
Sequence of human Serotonin, 5-Hydroxytryptamine Receptor 3 (5HT3), HTR3A (gene 3359) (P46098 whole entry, looked up): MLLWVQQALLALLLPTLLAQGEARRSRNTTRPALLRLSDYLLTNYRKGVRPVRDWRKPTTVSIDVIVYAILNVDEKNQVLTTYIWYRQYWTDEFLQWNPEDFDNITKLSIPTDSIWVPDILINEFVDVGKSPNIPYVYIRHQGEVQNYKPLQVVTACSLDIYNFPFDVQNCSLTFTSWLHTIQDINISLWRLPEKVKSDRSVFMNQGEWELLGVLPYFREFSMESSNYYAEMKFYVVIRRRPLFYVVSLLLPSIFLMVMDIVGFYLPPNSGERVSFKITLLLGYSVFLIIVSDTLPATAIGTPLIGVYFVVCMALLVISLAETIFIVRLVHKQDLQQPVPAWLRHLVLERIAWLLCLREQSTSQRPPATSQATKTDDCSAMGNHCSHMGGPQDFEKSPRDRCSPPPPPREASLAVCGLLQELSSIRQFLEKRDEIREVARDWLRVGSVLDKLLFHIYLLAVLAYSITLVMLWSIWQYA
Description: NVS_LGIC_h5HT3 is a biochemical, single-readout assay that uses extracted gene-proteins from HEK293 in a cell-free assay. Measurements were taken 1 hour after chemical dosing in a 96-well plate.NVS_LGIC_h5HT3 is one of one assay component(s) measured or calculated from the NVS_LGIC_h5HT3 assay. It is designed to make measurements of radioligand binding, a form of binding reporter, as detected with scintillation counting signals by Filter-based radiodetection technology.Data from the assay component NVS_LGIC_h5HT3 was analyzed into 1 assay endpoint. This assay endpoint, NVS_LGIC_h5HT3, was analyzed in the positive analysis fitting direction relative to DMSO as the negative control and baseline of activity. Using a type of binding reporter, loss-of-signal activity can be used to understand changes in the binding as they relate to the gene HTR3A. Furthermore, this assay endpoint can be referred to as a primary readout, because the performed assay has only produced 1 assay endpoint. To generalize the intended target to other relatable targets, this assay endpoint is annotated to the ion channel intended target family, where the subfamily is ligand-gated ion channel.
(§1) Binding assays used specific radioligands (tritiated, iodinated) with non-radioactive competitive displacement ligands in agonist or antagonist protocols (as indicated) and various reference compounds and inhibitors to titrate specific binding to receptors and transporters. Most enzyme assays (CYPs, kinases, phosphatases, proteases, HDACs) used recombinant protein and specific substrates (fluorescence mostly, some colorimetric and radioactive) and inhibitors, followed by a biochemical separation of substrate and product. All assays for the biochemical HTS were initially run in duplicate at a single concentration (10 uM for CYP450 assays and 25 uM for all others). Assay-chemical combinations meeting a pre-defined threshold (e.g., 30% inhibition and other criteria defined below) were then run in singleton concentration-response format with maximum concentration of 20 uM for CYPs and 50 uM for all others. Each assay was run with positive and negative controls, and concurrent controls on every plate. The follow-up (secondary) screen tested active chemical-pairs in concentration series, as well as a few additional assays not tested in the primary screen, some selected negative inactives, and several cases re-run in the concentration series for confirmatory purposes.
In the case of `CC(C)=CCC/C(C)=C\CO`, the outcome was “inactive”. With `COc1cccc(-c2ccc(/C=C\CN3CCCCCC3)cc2Cl)c1` the outcome was “inactive”. With `C=CCCCCCCCCC(=O)O` the outcome was “inactive”. In the case of `Cc1[nH]cnc1C[C@H]1CCc2c(C)c3ccccc3n2C1=O`, the AC50 was 2.04 nM (active).

The compounds below were run against rat Gamma-Aminobutyric Acid Type A Receptor, Non-Selective (GABAR-NonSelective), Gabra1 (gene 29705) (UniProt P62813) (assay: NVS_LGIC_rGABAR_NonSelective: NovaScreen (NVS) Ligand-Gated Ion Channel Assay for rat Gamma-Aminobutyric Acid Type A Receptor, Non-Selective (GABAR-NonSelective) (AID 2283326)).
Sequence of rat Gamma-Aminobutyric Acid Type A Receptor, Non-Selective (GABAR-NonSelective), Gabra1 (gene 29705) (P62813 whole entry, looked up): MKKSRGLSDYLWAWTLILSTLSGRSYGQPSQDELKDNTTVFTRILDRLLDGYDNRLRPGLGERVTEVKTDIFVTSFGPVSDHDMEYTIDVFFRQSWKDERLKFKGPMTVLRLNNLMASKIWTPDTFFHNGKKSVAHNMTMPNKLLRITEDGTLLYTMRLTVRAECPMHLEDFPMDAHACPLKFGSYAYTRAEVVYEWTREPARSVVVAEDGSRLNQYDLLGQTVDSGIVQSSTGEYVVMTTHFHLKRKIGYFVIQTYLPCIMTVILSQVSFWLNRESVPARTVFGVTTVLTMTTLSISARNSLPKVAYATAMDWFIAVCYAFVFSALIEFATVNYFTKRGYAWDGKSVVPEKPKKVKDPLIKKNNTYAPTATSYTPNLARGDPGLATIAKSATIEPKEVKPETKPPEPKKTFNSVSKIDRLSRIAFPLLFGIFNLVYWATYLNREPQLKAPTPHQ
Summary of the method: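 Radioligand displacement on rat whole-brain extract, 1 h, filter scintillation readout; signal loss fitted versus DMSO. Primary screen in duplicate at 25 uM; hits (e.g. ≥30% inhibition) retested in concentration-response up to 50 uM.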
With `CCOC(=O)c1ccc(C2CCC(NC[C@H](O)COc3ccc(O)c(NS(C)(=O)=O)c3)CC2)cc1` (stereo not given in full) the AC50 was 4.64 µM (active). With `COc1cccc(-c2ccc(/C=C\CN3CCCCCC3)cc2Cl)c1` the outcome was “inactive”. For `CCN(C(=O)c1cc(C)cc(OC[C@H](C)Nc2ccncc2)c1)C(C)C`, the AC50 was 1.13 µM (active). With `COCCOc1cc2cc(C(=O)NC3CCN(C(C)C)CC3)n(CC(=O)Nc3ccc(Cl)cn3)c2cn1` the outcome was “inactive”. For `CNCc1ccc(NC(=O)c2c[nH]c3c2C(=O)CCC3)cc1`, the outcome was “inactive”.

What follows are compounds tested against rat Glutamate, NMDA Agonist Site (GluNMDA), Grin1 (gene 24408) (UniProt P35439) (assay: NVS_LGIC_rGluNMDA_Agonist: NovaScreen (NVS) Ligand-Gated Ion Channel Assay for rat Glutamate, NMDA Agonist Site (GluNMDA) (AID 2283327)).
Summary of the method: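 Rat forebrain membranes, radioligand binding in the agonist-site protocol; 1 h after dosing; filter-based scintillation counting. Single-concentration duplicate screen at 25 uM, then concentration-response up to 50 uM for actives; gain-of-signal vs DMSO.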
For `COc1ccc(-n2nc(C(F)F)cc2-c2ccc(S(C)=O)cc2)cc1` (stereo not given), the outcome was “inactive”. For `Fc1ccccc1[C@@H](F)COC1CCC(Nc2ncnc3[nH]ncc23)CC1` (stereo not given in full), the AC50 was 616 nM (active). For `O=c1[nH]c2ccc(S(=O)CCN3CCC(Cc4ccc(F)cc4)CC3)cc2o1` (stereo not given), the outcome was “inactive”.

The compounds below were run against rat Thyrotropin Releasing Hormone Receptor (TRH), Trhr (gene 25570) (UniProt Q01717) (assay: NVS_GPCR_rTRH: NovaScreen (NVS) G Protein-Coupled Receptor Assay for rat Thyrotropin Releasing Hormone Receptor (TRH) (AID 2283329);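 further: hit means lower bound tracer signal versus DMSO baseline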).
Sequence of rat Thyrotropin Releasing Hormone Receptor (TRH), Trhr (gene 25570) (Q01717 whole entry, looked up): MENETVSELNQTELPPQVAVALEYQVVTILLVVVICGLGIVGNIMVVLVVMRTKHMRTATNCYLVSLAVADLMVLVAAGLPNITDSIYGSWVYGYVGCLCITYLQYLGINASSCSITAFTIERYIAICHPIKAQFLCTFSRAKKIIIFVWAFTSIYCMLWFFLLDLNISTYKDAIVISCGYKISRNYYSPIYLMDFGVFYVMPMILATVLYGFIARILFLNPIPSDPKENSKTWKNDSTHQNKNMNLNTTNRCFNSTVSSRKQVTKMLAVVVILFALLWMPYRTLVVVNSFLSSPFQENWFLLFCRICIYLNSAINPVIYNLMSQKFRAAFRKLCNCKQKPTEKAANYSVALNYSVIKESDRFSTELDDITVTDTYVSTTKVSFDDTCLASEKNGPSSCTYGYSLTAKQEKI
Description: NVS_GPCR_rTRH is a biochemical, single-readout assay that uses extracted gene-proteins from Rat forebrain membranes in a tissue-based cell-free assay. Measurements were taken 4 hours after chemical dosing in a 48-well plate.NVS_GPCR_rTRH is one of one assay component(s) measured or calculated from the NVS_GPCR_rTRH assay. It is designed to make measurements of radioligand binding, a form of binding reporter, as detected with scintillation counting signals by Filter-based radiodetection technology.Data from the assay component NVS_GPCR_rTRH was analyzed into 1 assay endpoint. This assay endpoint, NVS_GPCR_rTRH, was analyzed in the positive analysis fitting direction relative to DMSO as the negative control and baseline of activity. Using a type of binding reporter, loss-of-signal activity can be used to understand changes in the binding as they relate to the gene Trhr. Furthermore, this assay endpoint can be referred to as a primary readout, because the performed assay has only produced 1 assay endpoint. To generalize the intended target to other relatable targets, this assay endpoint is annotated to the gpcr intended target family, where the subfamily is rhodopsin-like receptor.
as §1, with “Assay-chemical combinations meeting a pre-defined threshold (e.g., 30% inhibition and other criteria defined below) were then run in singleton concentration-response format with maximum concentration of 20 uM for CYPs and 50 uM for all others.” left out
`CCOC(=O)CC(CC(=O)OCC)(OC(C)=O)C(=O)OCC` was tested, and the outcome was “inactive”. With `COc1ccc(-n2nc(C(F)F)cc2-c2ccc(S(C)=O)cc2)cc1` (stereo not given) the outcome was “inactive”. `Cc1[nH]cnc1C[C@H]1CCc2c(C)c3ccccc3n2C1=O` was tested, and the outcome was “inactive”. With `O=C(NS(=O)(=O)/C=C/c1ccccc1)c1ccc(F)cc1Cl` the AC50 was 2.5 nM (active).

Each compound was assayed against human Peripheral-type Benzodiazepine Receptor (PBR), TSPO (gene 706) (UniProt P30536) (assay: NVS_MP_hPBR: NovaScreen (NVS) Membrane Protein Assay for human Peripheral-type Benzodiazepine Receptor (PBR) (AID 2283331);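 further: hits reduce radioligand binding relative to DMSO baseline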).
Sequence of human Peripheral-type Benzodiazepine Receptor (PBR), TSPO (gene 706) (P30536 whole entry, looked up): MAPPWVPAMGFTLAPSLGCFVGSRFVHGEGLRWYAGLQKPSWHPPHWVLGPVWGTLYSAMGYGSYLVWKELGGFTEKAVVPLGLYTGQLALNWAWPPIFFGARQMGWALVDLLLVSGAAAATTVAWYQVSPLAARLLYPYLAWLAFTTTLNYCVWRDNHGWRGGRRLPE
Summary of the method: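 Radioligand displacement on human colonic cell membranes, 1 h incubation; bound radioactivity by filtration and scintillation counting. Primary screen in duplicate at 25 uM single concentration, actives followed up in concentration series; loss of binding versus DMSO.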
In the case of `CCOc1cccc(-n2cc(C(=O)N3CCN(c4cc(C(=O)O)c5ccccc5c4)CC3)nc2-c2ccc(C)cc2)c1`, the AC50 was 3.71 µM (active). For `COc1ccc2sc(C(=O)Nc3nnn[nH]3)c(OC(C)C)c2c1`, the AC50 was 25 µM (active). `CC(C)CCO` was tested, and the AC50 was 15.8 µM (active). `O=C(OC[C@H]1O[C@@H](OC(=O)c2cc(O)c(O)c(OC(=O)c3cc(O)c(O)c(O)c3)c2)[C@H](OC(=O)c2cc(O)c(O)c(OC(=O)c3cc(O)c(O)c(O)c3)c2)[C@@H](OC(=O)c2cc(O)c(O)c(OC(=O)c3cc(O)c(O)c(O)c3)c2)[C@@H]1OC(=O)c1cc(O)c(O)c(OC(=O)c2cc(O)c(O)c(O)c2)c1)c1cc(O)c(O)c(OC(=O)c2cc(O)c(O)c(O)c2)c1` was tested, and the AC50 was 5.11 µM (active). With `CCc1cc(SCc2sc(-c3ccc(C(F)(F)F)cc3)nc2CN2CCN(c3ccc(OC)cc3)CC2)ccc1OCC(=O)O` the outcome was “inactive”. `O=P(OC(CCl)CCl)(OC(CCl)CCl)OC(CCl)CCl` was tested, and the AC50 was 2.01 µM (active). For `O=C(O)c1cccc(N(Cc2cccnc2)c2ccc(OC(F)F)c(OC(F)F)c2)c1`, the outcome was “inactive”. In the case of `Nc1ccc(Nc2ccccc2)cc1`, the AC50 was 11.2 µM (active). `CC(C)(O)c1coc(S(=O)(=O)NC(=O)Nc2c3c(cc4c2CCC4)CCC3)c1` was tested, and the outcome was “inactive”. With `CCn1nc(Cc2ccccc2)cc1C1CCN(C[C@H]2C[C@H](N(C)[C@@H](C(=O)O)C(C)C)C[C@@H]2c2cccc(F)c2)CC1` the AC50 was 8.22 µM (active). `COc1cccc(-c2ccc(/C=C\CN3CCCCCC3)cc2Cl)c1` was tested, and the AC50 was 7.83 µM (active). With `CCN(C(=O)c1cc(C)cc(OC[C@H](C)Nc2ccncc2)c1)C(C)C` the AC50 was 12.5 µM (active). In the case of `Cc1[nH]cnc1C[C@H]1CCc2c(C)c3ccccc3n2C1=O`, the outcome was “inactive”.

Each compound was assayed against human Androgen Receptor (AR), AR (gene 367) (UniProt P10275) (assay: NVS_NR_hAR: NovaScreen (NVS) Nuclear Receptor Binding Assay for human Androgen Receptor (AR) (AID 2283332)).
Sequence of human Androgen Receptor (AR), AR (gene 367) (P10275 whole entry, looked up): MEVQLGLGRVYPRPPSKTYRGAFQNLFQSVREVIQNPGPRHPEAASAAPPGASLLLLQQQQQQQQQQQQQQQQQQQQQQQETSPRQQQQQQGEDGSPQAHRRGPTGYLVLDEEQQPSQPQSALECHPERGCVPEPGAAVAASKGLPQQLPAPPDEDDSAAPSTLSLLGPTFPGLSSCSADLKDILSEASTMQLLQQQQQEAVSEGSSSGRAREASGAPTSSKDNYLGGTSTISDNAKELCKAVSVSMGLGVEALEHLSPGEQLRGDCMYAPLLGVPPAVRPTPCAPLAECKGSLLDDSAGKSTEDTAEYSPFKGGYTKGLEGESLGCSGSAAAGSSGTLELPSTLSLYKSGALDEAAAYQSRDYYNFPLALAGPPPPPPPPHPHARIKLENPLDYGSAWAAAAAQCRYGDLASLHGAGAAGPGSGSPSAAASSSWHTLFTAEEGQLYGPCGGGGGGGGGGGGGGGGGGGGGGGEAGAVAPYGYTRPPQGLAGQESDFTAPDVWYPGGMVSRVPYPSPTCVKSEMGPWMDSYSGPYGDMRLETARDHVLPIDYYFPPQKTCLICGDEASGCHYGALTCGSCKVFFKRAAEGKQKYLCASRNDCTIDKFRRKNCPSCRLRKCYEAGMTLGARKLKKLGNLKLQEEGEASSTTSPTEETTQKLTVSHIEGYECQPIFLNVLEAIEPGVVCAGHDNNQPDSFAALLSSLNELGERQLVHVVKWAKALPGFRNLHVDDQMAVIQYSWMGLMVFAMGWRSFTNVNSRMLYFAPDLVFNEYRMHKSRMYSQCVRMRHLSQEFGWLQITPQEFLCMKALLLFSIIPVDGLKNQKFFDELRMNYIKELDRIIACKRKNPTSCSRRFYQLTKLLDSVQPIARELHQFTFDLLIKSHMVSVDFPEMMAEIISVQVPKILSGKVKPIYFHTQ
Summary of the method: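 LnCAP cell-free extract; radioligand displacement read by scintillation counting after 20 h. Primary screen single concentration 25 uM in duplicate, actives then run as concentration series; loss-of-signal fitted relative to DMSO baseline.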
In the case of `O=C(O)c1cccc(N(Cc2cccnc2)c2ccc(OC(F)F)c(OC(F)F)c2)c1`, the AC50 was 0.0186 µM (active). With `CCCCCCc1ccc(O)cc1O` the AC50 was 8.25 µM (active). In the case of `Oc1ccc2c(c1)-c1ccccc1C2`, the AC50 was 6.89 µM (active).

Each compound was assayed against Voltage-gated inwardly rectifying potassium channel KCNH2 (Homo sapiens) (UniProt Q12809) (assay: NVS_IC_hKhERGCh: NovaScreen (NVS) Ion Channel Assay for human Potassium Channel ERG (KhERGCh) (AID 2283333)).
Sequence of Voltage-gated inwardly rectifying potassium channel KCNH2 (Homo sapiens) (Q12809 whole entry, looked up): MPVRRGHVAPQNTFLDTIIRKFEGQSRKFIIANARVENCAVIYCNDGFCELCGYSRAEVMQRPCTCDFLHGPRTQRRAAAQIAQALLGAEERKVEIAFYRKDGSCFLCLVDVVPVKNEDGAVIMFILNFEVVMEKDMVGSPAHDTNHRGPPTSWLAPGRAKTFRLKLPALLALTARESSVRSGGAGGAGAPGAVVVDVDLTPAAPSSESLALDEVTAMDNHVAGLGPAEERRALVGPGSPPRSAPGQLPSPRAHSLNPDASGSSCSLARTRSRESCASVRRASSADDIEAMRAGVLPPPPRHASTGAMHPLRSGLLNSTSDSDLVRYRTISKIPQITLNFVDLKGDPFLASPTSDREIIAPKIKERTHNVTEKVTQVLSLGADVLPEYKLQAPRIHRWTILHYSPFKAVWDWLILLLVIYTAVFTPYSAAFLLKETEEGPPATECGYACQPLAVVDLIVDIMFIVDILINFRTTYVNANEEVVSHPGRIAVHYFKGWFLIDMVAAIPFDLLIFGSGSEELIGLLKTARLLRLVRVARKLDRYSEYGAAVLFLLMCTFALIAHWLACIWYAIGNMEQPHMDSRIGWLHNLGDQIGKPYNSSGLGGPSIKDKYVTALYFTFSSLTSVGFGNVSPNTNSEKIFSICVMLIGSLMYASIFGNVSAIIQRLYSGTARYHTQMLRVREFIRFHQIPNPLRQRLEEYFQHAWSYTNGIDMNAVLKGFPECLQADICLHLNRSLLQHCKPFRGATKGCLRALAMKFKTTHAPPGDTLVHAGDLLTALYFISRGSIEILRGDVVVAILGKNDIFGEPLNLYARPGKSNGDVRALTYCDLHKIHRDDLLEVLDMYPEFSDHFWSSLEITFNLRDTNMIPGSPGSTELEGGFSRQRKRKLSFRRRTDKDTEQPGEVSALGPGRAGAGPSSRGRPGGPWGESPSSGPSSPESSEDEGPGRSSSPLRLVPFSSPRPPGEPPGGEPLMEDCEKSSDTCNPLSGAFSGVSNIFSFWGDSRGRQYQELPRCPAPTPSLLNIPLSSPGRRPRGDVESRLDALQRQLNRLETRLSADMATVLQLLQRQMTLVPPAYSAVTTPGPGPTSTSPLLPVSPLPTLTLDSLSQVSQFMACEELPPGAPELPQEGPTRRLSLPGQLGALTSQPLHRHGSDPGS
Summary of the method: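 Cell-free radioligand competition binding on hERG protein extracted from CHO cells, read by filter-based scintillation counting 0.75 h after dosing. Primary screen at 25 uM in duplicate, actives followed in concentration series. Signal loss fitted versus DMSO.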
For `Nc1ccc(Nc2ccccc2)cc1`, the outcome was “inactive”. `CCOC(=O)COc1ccc2c(c1)CC(NCC(O)c1cccc(Cl)c1)CC2` (stereo not given) was tested, and the AC50 was 21.5 µM (active). In the case of `CC(C)CC(C)(O)C#CC(C)(O)CC(C)C` (stereo not given), the outcome was “inactive”. For `CCOC(=O)c1ccc(C2CCC(NC[C@H](O)COc3ccc(O)c(NS(C)(=O)=O)c3)CC2)cc1` (stereo not given in full), the AC50 was 10.1 µM (active). For `COc1cccc(-c2ccc(/C=C\CN3CCCCCC3)cc2Cl)c1`, the AC50 was 5.95 µM (active). In the case of `Cc1[nH]cnc1C[C@H]1CCc2c(C)c3ccccc3n2C1=O`, the AC50 was 4.76 µM (active).
